Test results as given in PubChem BioAssay (NCI).
This is part of a sample that, as a whole, favours compounds with a hit. Of some 79,000 tested, about 15% had one in any assay. Calls of active or inactive are those of the source. No stated cut-off is given here; in the data, active means growth inhibition above about 70%; inactive means the rest.

Tests used:
[1] = NCI Yeast Anticancer Drug Screen. Data for the rad52 strain (AID 147);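 further: 0% = growth of vehicle-treated control cultures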; settings: S. cerevisiae rad52 mutant growth inhibition, active compounds read high
How it was run: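 Screen used a yeast mutant impaired in DNA repair. After compound exposure, growth was measured. Values reflect inhibition compared with vehicle-treated cells.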

[2] = NCI Yeast Anticancer Drug Screen. Data for the wt1 strain (AID 149);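 further: 0% = growth of vehicle-treated wt1 cultures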; settings: S. cerevisiae wt1 strain (SPY 50644) growth inhibition, active compounds read high
How it was run: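 Readout: yeast growth inhibition, normalised to vehicle controls, in the wt1 strain exposed to test compounds.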

[3] = NCI Yeast Anticancer Drug Screen. Data for the rad50EPP+ strain (AID 151);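 further: 0% = growth of vehicle-treated control cultures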; settings: S. cerevisiae rad50 mutant strain, active compounds read high
How it was run: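 Exposing the rad50EPP+ strain to each compound, growth was compared with vehicle-only cultures to give inhibition.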

[4] = NCI Yeast Anticancer Drug Screen. Data for the mgt1 strain (AID 153); settings: S. cerevisiae mgt1 mutant growth inhibition, active compounds read high
How it was run: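 Genetically defined yeast (mgt1) treated with compound; inhibition of growth expressed against vehicle-treated controls.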

[5] = NCI Yeast Anticancer Drug Screen. Data for the rad50 strain (AID 155);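 further: 0% = growth of vehicle-only cultures of the same strain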; settings: S. cerevisiae rad50 strain growth inhibition, active compounds read high
How it was run: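 Compounds were tested on a yeast strain with an engineered DNA damage repair alteration; the reported value is growth inhibition normalised to vehicle treatment.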

[6] = NCI Yeast Anticancer Drug Screen. Data for the mec2-1 strain (AID 157); settings: S. cerevisiae mec2-1 strain, active compounds read high
How it was run: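 Readout is yeast growth inhibition, normalised to vehicle-treated controls, in the mec2-1 strain exposed to compound.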

[7] = NCI Yeast Anticancer Drug Screen. Data for the rad14 strain (AID 159);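 further: 0% = growth of vehicle-treated control cultures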; settings: S. cerevisiae rad14 strain growth inhibition, active compounds read high
How it was run: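 Compound-treated yeast with a defined DNA-repair lesion; growth inhibition normalised to vehicle-treated cultures.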

[8] = NCI Yeast Anticancer Drug Screen. Data for the sgs1 mgt1 strain (AID 161);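 further: 0% = growth of cultures given vehicle only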; settings: S. cerevisiae sgs1 mgt1 strain, active compounds read high
How it was run: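 This yeast growth screen uses a strain with defined DNA-repair lesions; compound-treated growth is compared with vehicle-treated growth.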

[9] = NCI Yeast Anticancer Drug Screen. Data for the CLN2oe strain (AID 163);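 further: 0% = growth of vehicle-only control cultures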; settings: S. cerevisiae CLN2oe strain, active compounds read high
How it was run: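 Values reflect how much compound exposure reduced yeast growth, referenced to vehicle-exposed cells. Assay organism is a strain with a defined genetic change affecting cell-cycle control.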

[10] = NCI Yeast Anticancer Drug Screen. Data for the cln2 rad14 strain (AID 165);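 further: 0% = growth equal to vehicle treated cultures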; settings: S. cerevisiae cln2 rad14 strain, active compounds read high
How it was run: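 Relative to vehicle controls, growth inhibition of compound-treated cln2 rad14 yeast was recorded.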

[11] = NCI Yeast Anticancer Drug Screen. Data for the bub3 strain (AID 167); settings: S. cerevisiae bub3 mutant strain, active compounds read high
How it was run: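 Growth of a checkpoint-deficient yeast mutant is measured after compound exposure. Values represent inhibition relative to vehicle.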

[12] = NCI Yeast Anticancer Drug Screen. Data for the wt2 strain (AID 169);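 further: 0% = growth of vehicle-treated yeast cultures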; settings: S. cerevisiae wt2 strain growth inhibition, active compounds read high
How it was run: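 Values express reduction in yeast growth under compound treatment, referenced to vehicle-treated cells.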

[13] = NCI Yeast Anticancer Drug Screen. Data for the mlh1 strain (AID 171);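 further: 0% = growth of vehicle-treated control cultures of the same strain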; settings: S. cerevisiae mlh1 strain growth inhibition, active compounds read high
How it was run: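 Steps: expose the defined-mutant yeast strain to compound; expose a parallel culture to vehicle; measure growth; express compound effect as inhibition relative to the vehicle culture.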

[14] = NCI Yeast Anticancer Drug Screen. Data for the sgs1 strain (AID 173);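 further: 0% = growth of vehicle-only control cultures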; settings: S. cerevisiae sgs1 mutant, active compounds read high
How it was run: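 Treat defined-mutant yeast with compound; measure growth; calculate inhibition relative to vehicle-treated cells.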

[15] = NCI Yeast Anticancer Drug Screen. Data for the rad18 strain (AID 177); settings: S. cerevisiae rad18 mutant growth inhibition, active compounds read high
How it was run: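 A genetically defined yeast mutant impaired in DNA damage repair was treated with test compounds, then its growth was measured against cultures receiving vehicle alone.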

[16] = NCI Yeast Anticancer Drug Screen. Data for the mlh1 rad18 strain (AID 175); settings: S. cerevisiae mlh1 rad18 strain growth inhibition, active compounds read high
How it was run: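 Test agents were incubated with a yeast strain of defined genotype (DNA damage repair defect). Inhibition of growth was derived by comparison with vehicle-exposed cultures.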

[17] = at 5.0 µM (retest, dose inferred, filed as 0.5)
[18] = at 50.0 µM (retest, dose inferred, filed as 5.0)

Measured: growth inhibition

CCC(C)(C)c1ccc(Oc2cccc(C(=O)O)c2)cc1
active: [4]; at 100.0 µM 92% | [5]; at 50.0 µM 72.1% | [5]; at 100.0 µM 71% | [6]; at 33.0 µM 70% | [6]; at 50.0 µM 78.8% | [6]; at 100.0 µM 96% | [7]; at 100.0 µM 72% | [9]; at 33.0 µM 84% | [9]; at 100.0 µM 84% | [10]; at 50.0 µM 88% | [11]; at 50.0 µM 71.8% | [11]; at 100.0 µM 84% | [13]; at 100.0 µM 96%
inactive: [1]; at 1.2 µM -2% | [1]; at 3.7 µM -1% | [1]; at 11.0 µM 17% | [1]; at 33.0 µM 59% | [1]; at 100.0 µM 68% | [2]; at 1.2 µM -1% | [2]; at 3.7 µM -3% | [2]; at 11.0 µM 12% | [2]; at 33.0 µM 49% | [2]; at 100.0 µM 59% | [3]; at 1.2 µM 8% | [3]; at 3.7 µM 18% | [3]; at 11.0 µM 25% | [3]; at 33.0 µM 42% | [3]; at 100.0 µM 56% | [4]; at 1.2 µM -4% | [4]; at 3.7 µM -6% | [4]; at 11.0 µM 2% | [4]; at 33.0 µM 52% | [5]; at 1.2 µM 2% | [5]; at 3.7 µM -1% | [5]; [17] -2% | [5]; at 11.0 µM 25% | [5]; at 33.0 µM 55% | [5]; [18] 44% | [6]; at 1.2 µM -1% | [6]; at 3.7 µM 2% | [6]; [17] 19% | [6]; at 11.0 µM 25% | [6]; [18] 48% | [7]; at 1.2 µM -6% | [7]; at 3.7 µM -14% | [7]; at 11.0 µM 2% | [7]; at 33.0 µM 54% | [8]; [17] -1% | [8]; [18] 9% | [8]; at 50.0 µM 58.2% | [9]; at 1.2 µM -4% | [9]; at 3.7 µM -4% | [9]; at 11.0 µM 24% | [10]; [17] -27% | [10]; [18] 30% | [11]; at 1.2 µM -8% | [11]; at 3.7 µM -2% | [11]; [17] -17% | [11]; at 11.0 µM 23% | [11]; at 33.0 µM 68% | [11]; [18] 32% | [12]; at 1.2 µM -4% | [12]; at 3.7 µM -4% | [12]; at 11.0 µM 7% | [12]; at 33.0 µM 46% | [12]; at 100.0 µM 62% | [13]; at 1.2 µM 1% | [13]; at 3.7 µM -1% | [13]; at 11.0 µM 14% | [13]; at 33.0 µM 31% | [14]; at 1.2 µM 6% | [14]; at 3.7 µM 10% | [14]; at 11.0 µM 28% | [14]; at 33.0 µM 54% | [14]; at 100.0 µM 68% | [15]; at 1.2 µM 8% | [15]; at 3.7 µM 3% | [15]; at 11.0 µM 17% | [15]; at 33.0 µM 49% | [15]; at 100.0 µM 69%

O=C(NNc1ccccc1)c1ccc(Cl)c(Cl)c1
inactive: [1]; at 1.2 µM -1% | [1]; at 3.7 µM 2% | [1]; at 11.0 µM 5% | [1]; at 33.0 µM 26% | [1]; at 100.0 µM 58% | [2]; at 1.2 µM 0% | [2]; at 3.7 µM -1% | [2]; at 11.0 µM 1% | [2]; at 33.0 µM 16% | [2]; at 100.0 µM 46% | [3]; at 1.2 µM -1% | [3]; at 3.7 µM 5% | [3]; at 11.0 µM 13% | [3]; at 33.0 µM 33% | [4]; at 1.2 µM -1% | [4]; at 3.7 µM -1% | [4]; at 11.0 µM 2% | [4]; at 33.0 µM 8% | [4]; at 100.0 µM 23% | [5]; at 1.2 µM 2% | [5]; at 3.7 µM 5% | [5]; [17] 4% | [5]; at 11.0 µM 11% | [5]; at 33.0 µM 21% | [5]; [18] -4% | [5]; at 50.0 µM 38.6% | [5]; at 100.0 µM 61% | [6]; at 1.2 µM -4% | [6]; at 3.7 µM -3% | [6]; [17] -9% | [6]; at 11.0 µM -5% | [6]; at 33.0 µM 2% | [6]; [18] 3% | [6]; at 50.0 µM 40.9% | [6]; at 100.0 µM 23% | [7]; at 1.2 µM -2% | [7]; at 3.7 µM -2% | [7]; at 11.0 µM 3% | [7]; at 33.0 µM 4% | [7]; at 100.0 µM 23% | [8]; [17] 5% | [8]; [18] 19% | [8]; at 50.0 µM 44.2% | [9]; at 1.2 µM -7% | [9]; at 3.7 µM -3% | [9]; at 11.0 µM 0% | [9]; at 33.0 µM 14% | [9]; at 100.0 µM 40% | [10]; [17] 31% | [10]; [18] 18% | [10]; at 50.0 µM 0.2% | [11]; at 1.2 µM -5% | [11]; at 3.7 µM -2% | [11]; [17] -5% | [11]; at 11.0 µM -7% | [11]; at 33.0 µM 2% | [11]; [18] 13% | [11]; at 50.0 µM 30.3% | [11]; at 100.0 µM 14% | [12]; at 1.2 µM 1% | [12]; at 3.7 µM -1% | [12]; at 11.0 µM 2% | [12]; at 33.0 µM 15% | [12]; at 100.0 µM 37% | [13]; at 1.2 µM -2% | [13]; at 3.7 µM -3% | [13]; at 11.0 µM -3% | [13]; at 33.0 µM 8% | [13]; at 100.0 µM 47% | [14]; at 1.2 µM -3% | [14]; at 3.7 µM -3% | [14]; at 11.0 µM -1% | [14]; at 33.0 µM 17% | [14]; at 100.0 µM 47% | [16]; [17] 6% | [16]; [18] 61% | [16]; at 50.0 µM 44.9% | [15]; at 1.2 µM 2% | [15]; at 3.7 µM 4% | [15]; at 11.0 µM 6% | [15]; at 33.0 µM 37%
active: [3]; at 100.0 µM 74% | [15]; at 100.0 µM 88%

CCCCCCCCCCCCCCCCOP(=O)(O)OCC(N)C(=O)O (stereo not drawn)
active: [1]; at 33.0 µM 98% | [1]; at 100.0 µM 98% | [2]; at 33.0 µM 98% | [2]; at 100.0 µM 97% | [3]; at 11.0 µM 80% | [3]; at 33.0 µM 98% | [3]; at 100.0 µM 98% | [4]; at 33.0 µM 97% | [4]; at 100.0 µM 97% | [5]; at 33.0 µM 97% | [5]; [18] 98% | [5]; at 50.0 µM 98.4% | [5]; at 100.0 µM 97%
inactive: [1]; at 1.2 µM -2% | [1]; at 3.7 µM 5% | [1]; at 11.0 µM 54% | [2]; at 1.2 µM -19% | [2]; at 3.7 µM -22% | [2]; at 11.0 µM 39% | [3]; at 1.2 µM -17% | [3]; at 3.7 µM -4% | [4]; at 1.2 µM -1% | [4]; at 3.7 µM 5% | [4]; at 11.0 µM 52% | [5]; at 1.2 µM -20% | [5]; at 3.7 µM -6% | [5]; [17] -25% | [5]; at 11.0 µM 42% | [6]; at 1.2 µM 6% | [6]; at 3.7 µM 3%
